Rce1 inh = blocks yeast Ras-converting enzyme | Q03530 | yeast membranes, quenched prenylated peptide cleavage fluorescence | calls only | 0.27% of 290,000 active | AID 2563;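 active = fall in fluorescence gain of 50% or more versus controls, with final raw signal at or below 3038400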
UBC13 polyUb = human UBC13 polyubiquitination inhibition; inhibition, % at 20 µM; 0.47% of 330,000 active; UBC13 polyubiquitin chain formation, TR-FRET; AID 485273; P61088; in the data active = inhibition above about 45%, passing the limit was not always enough
Target sequence (P61088 whole entry, looked up): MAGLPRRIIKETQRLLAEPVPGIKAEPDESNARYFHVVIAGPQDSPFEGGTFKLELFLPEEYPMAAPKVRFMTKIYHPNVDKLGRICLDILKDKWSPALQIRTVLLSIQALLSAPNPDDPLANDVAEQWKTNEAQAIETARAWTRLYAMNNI
MEKK2mut PB1 HTS = signal of MEK5 binding to mutant human MEKK2 PB1 domain; bead flow cytometry, Alexa488-MEK5 binding to MEKK2 mutant; 0.35% of 290,000 active; percent response, % at 10 µM; AID 1530; in the data active = percent response above about 24%, passing the limit was not always enough
MEKK3 PB1 HTS = modulators (inhibitors or enhancers) of MEK5 binding to human MEKK3 PB1 domain | binding response (% of control), % at 10 µM | AID 1529 | 1.4% of 290,000 active | bead-based flow cytometry, Alexa488-MEK5 binding to MEKK3; actives lie on both sides; 0 = blocked by unlabeled MEK5, 100 = vehicle | Q99759;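 active = binding response more than 3 SD above or below the average of its plate-row segment, actives on both sides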;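 note: Alexa488 bead fluorescence after subtracting the streptavidin-only scavenger bead signal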
MEKK2 WT-MEK5 = raises or lowers MEK5 binding to wildtype human MEKK2 PB1 domain; 1.1% of 290,000 active; bead flow cytometry, Alexa488-MEK5 binding to MEKK2 WT; actives lie on both sides; binding response (% of control), % at 10 µM; in the data active = binding response below about 67% or above about 130%
MEKK2wt confirm = raises or lowers MEK5 binding to wildtype human MEKK2, retest; shares compounds with MEKK3 PB1 HTS; 2.4% of 5,900 active; bead flow cytometry, Alexa488-MEK5 binding to MEKK2 WT; actives lie on both sides; AID 1892; binding response (% of control), % at 10 µM; in the data active = binding response below about 16% or above about 210%; inactive = in between
MEKK2mut-MEK5 = signal of MEK5 binding to mutant human MEKK2, retest | 2% of 5,900 active | AID 1893 | bead flow cytometry, Alexa488-MEK5 binding to MEKK2 mutant | percent response, % at 10 µM | shares compounds with MEKK3 PB1 HTS; in the data active = percent response mostly above about 71%, no sharp cut-off; inactive = mostly below about 38%;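 note: higher means compound restores mutant binding toward wildtype level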
MEKK3 confirm = MEKK3-MEK5 PB1 inhibition, single concentration confirmation | shares compounds with MEKK3 PB1 HTS | bead flow cytometry, Alexa488-MEK5 binding to MEKK3; stronger effect = lower value | binding response (% of control), % at 10 µM | 1.8% of 5,900 active | AID 1894;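 active = binding response below 72% of control, or above a set upper limit, though filed actives all read lower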
Numbers stand for hits; – = inactive; · = no result shown; ! = a repeat was not active; [ ] = dose if it differs, or a comment. Rows were chosen to be rich in hits. Some 2.5% of all compounds tested hit in one or more screens of this group.

SMILES | Rce1 inh | UBC13 polyUb | MEKK2mut PB1 HTS | MEKK3 PB1 HTS | MEKK2 WT-MEK5 | MEKK2wt confirm | MEKK2mut-MEK5 | MEKK3 confirm
CN1CCN(C(=O)/C(=C/c2cccs2)NC(=O)c2ccco2)CC1 | – | – | – | – | – | · | · | ·
CCc1cccc(C)c1NC(=S)NCc1ccc2c(c1)cc(C)n2C | – | – | – | – | 72[inhibitor] | – | – | –
Cc1ccc(S(=O)(=O)NC(=O)COc2ccccc2C)c(C)c1 | – | – | – | – | – | · | · | ·
O=C(Cc1csc(Nc2nc(=S)[nH]c3ccccc23)n1)NCc1ccc(Cl)cc1 | – | – | – | – | – | · | · | ·
Cc1ccc(N2C(=O)C3C(c4ccccc4)N4CCCN4C3(C)C2=O)cc1 (stereo unspecified) | – | – | – | 66[inhibitor] | – | – | – | –
Cc1ccc(S(=O)(=O)NNc2nnc(C)c(=O)[nH]2)cc1 | · | – | – | 135.0 | – | – | – | –
CCOc1ccc(NC(=S)N(CCCN2CCCC2)Cc2cccn2Cc2ccc(Cl)cc2)cc1 | – | – | – | – | 186 | – | – | –
CCOC(=O)NNC(=O)C1CCC(C)CC1 (stereo unspecified) | – | – | – | – | – | · | · | ·
COc1ccc(OC)c(-c2csc(NC(=O)CSc3ccc([N+](=O)[O-])cc3)n2)c1 | · | – | – | 141 | – | – | – | –
CCCCc1nc2sc3c(SCCN(C)C)ncnc3c2c2c1CCC2 | – | – | – | – | 152.0 | – | – | –
COc1ccc(-c2cc(=O)c3c(OC)c(OC)c(OC)c(OC)c3o2)cc1OC | – | – | – | 68.0![inhibitor] | – | – | – | –
CCNC(=O)NC(=O)C(C)Oc1ccc(Br)cc1Br (stereo unspecified) | – | – | – | – | – | · | · | ·
Cc1ccc(CC(=O)OC(C)C(=O)NC2CCCCC2C)cc1C (stereo unspecified) | · | – | · | · | · | · | · | ·
C[C@H](CO)N1C[C@H](C)[C@@H](CN(C)S(=O)(=O)c2cn(C)cn2)Oc2c(NS(=O)(=O)c3ccc(F)cc3)cccc2C1=O | · | – | · | · | · | · | · | ·
Fc1cccc(CCN2CCNC[C@H]2Cc2cccc3ccccc23)c1 | – | – | · | · | · | · | · | ·
O=C(NCCN1C(=O)S/C(=C\c2ccc(F)cc2)C1=O)c1cccc(S(=O)(=O)N2CCOCC2)c1 | – | – | – | – | – | · | · | ·
NC1=NC(=O)/C(=C/c2cn(CCC(=O)O)nc2-c2ccc(F)cc2)S1 | – | – | – | 129 | – | – | – | –
COc1cccc(-n2c(SCC(=O)Nc3cc(C)on3)nc3ccccc3c2=O)c1 | – | – | – | – | – | · | · | ·
CCNC(=O)NC(=O)COC(=O)CCc1nc(=O)c2ccccc2n1C | – | – | – | – | – | · | · | ·
O=C(CSc1ccccc1)NCCSCc1ccccc1 | – | – | – | 140 | – | – | – | –
CCO[C@@H]1OC(C(=O)NC2CC2)=C[C@H](c2c[nH]c3ccccc23)[C@H]1CCCO | – | – | – | 82[inhibitor] | – | – | – | –
CC(Sc1nc(-c2ccccc2)cc(C(F)(F)F)n1)C(=O)N1CCC(C(N)=O)CC1 (stereo unspecified) | – | – | – | 75[inhibitor] | – | – | – | –
Cc1onc(-c2c(F)cccc2Cl)c1C(=O)OCC(=O)NC1CC1 | – | – | – | 70[inhibitor] | – | – | – | –
CCCC[C@@H]1CNC(=O)C(=O)N1CCc1cc(C(F)(F)F)cc(C(F)(F)F)c1 | – | – | – | – | – | · | · | ·
Cc1nn(C)cc1C(N)=O | – | – | – | – | – | · | · | ·
CCOC(=O)CN(C(=O)COc1ccc2c(C)cc(=O)oc2c1)c1ccc(OCC)cc1 | – | – | – | – | – | · | · | ·
CCOC(=O)CC1C(=O)NCCN1c1nc2ccc(C)cn2c(=O)c1/C=C1\SC(=S)N(CC(C)C)C1=O (stereo unspecified) | – | – | – | – | 55.0[inhibitor] | – | – | –
O=C1c2ccccc2C(=O)N1CC(=O)N1c2ccccc2CCc2ccccc21 | – | – | – | – | – | · | · | ·
O=c1c(Cl)c(N2CCNCC2)cnn1C12CC3CC(CC(C3)C1)C2 | – | – | – | – | – | · | · | ·
